Five molecules from PubChem BioAssay (EPA / NIEHS) can be followed below.

A short description of test [1]: ATG_TAL_CIS: Attagene CIS-FACTORIAL HepG2 Assay for human TAL Basal Promoter (AID 2282966).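 Note: background control endpoint measuring basal TAL promoter reporter mRNA not a specific factor.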 The following applies: HepG2 Attagene cis-factorial TAL promoter reporter; actives raise or lower the signal. In short, it runs like this: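 HepG2 cells were transiently transfected with promoter-driven multiplexed reporter units and dosed for 24 h. Reporter mRNA was measured by RT-PCR with capillary electrophoresis fluorescence; bidirectional fits used DMSO as baseline, serving as a background control.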

Test [2] is described as follows: ATG_TGFb_CIS: Attagene CIS-FACTORIAL HepG2 Assay for human Transforming Growth Factor (TGF) (AID 2282967). The following applies: HepG2 Attagene CIS TGFb reporter, mRNA transcription; actives raise or lower the signal. In a few lines:
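Transcript-level reporter readout: HepG2 transfectants, 24 h exposure, RNA to cDNA, reporter-specific PCR, fluorescent primer extension, capillary sizing against ROX standards. Gain- or loss-of-signal relative to DMSO.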

The target in test [3] is Nuclear receptor subfamily 1 group I member 3 (Homo sapiens) (UniProt Q14994). The test can be described thus: ATG_CAR_TRANS: Attagene TRANS-FACTORIAL HepG2 Assay for human Constitutive Androstane Receptor (CAR) (AID 2282969; active = hit-call score of the fitted dose curve at least 0.9, where 1 is the maximum;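 note: activators raise reporter mRNA above DMSO so AC50 marks induction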). To be noted: HepG2 Attagene TRANS-FACTORIAL CAR reporter. In a few lines:
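HepG2 cells transiently transfected with GAL4-UAS reporter units; TRANS format reads activity of exogenous chimeric NR-Gal4 protein. After 24 h dosing, reporter mRNA quantified by RT-PCR, 6-FAM labelling and capillary electrophoresis; gain of signal fitted against DMSO.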

Test [4] concerns the target X-box-binding protein 1 (Homo sapiens) (UniProt P17861). The test can be described thus: ATG_Xbp1_CIS: Attagene CIS-FACTORIAL HepG2 Assay for human X-box Binding Protein 1 (XBP1) (AID 2282972). The following applies: HepG2 XBP1 cis-element reporter, Attagene multiplex; actives raise or lower the signal. In short, it runs like this: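 Fluorescence-labelled cDNA fragments from reporter transcripts, separated by capillary electrophoresis, give the signal. Source: HepG2 cells transfected with promoter-driven reporter units, harvested 24 h post-dose. DMSO served as reference for bidirectional curve fitting.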

Test [5] concerns the target Oxysterols receptor LXR-alpha (Homo sapiens) (UniProt Q13133). As to the kind of experiment: ATG_LXRa_TRANS: Attagene TRANS-FACTORIAL HepG2 Assay for human Liver X Receptor alpha (LXRa) (AID 2282980; active = hit-call score of the fitted dose curve at least 0.9, where 1 is the maximum). To be noted: HepG2 Attagene TRANS reporter, LXRa transactivation. In short, it runs like this:
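HepG2 cells were transiently transfected with multiplexed reporter units driven by chimeric LXRa–GAL4 fusion proteins, then dosed for 24 h. Reporter mRNA was quantified by RT-PCR, fluorescent labelling and capillary electrophoresis; gain of signal fitted against DMSO baseline.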

Test [6] is described as follows: ATG_M_06_TRANS: Attagene TRANS-FACTORIAL HepG2 Assay for M06 Transcription Factor (Internal Marker) (AID 2282983; active = hit-call score of the fitted dose curve at least 0.9, where 1 is the maximum). To be noted: HepG2 Attagene TRANS M06 internal marker reporter. In a few lines: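 HepG2 cells transiently transfected with multiplexed GAL4-UAS reporter transcription units; after 24 h compound exposure, reporter mRNA measured by RT-PCR, FAM-labelled primer extension, HpaI digestion and capillary electrophoresis. Gain-of-signal fitted versus DMSO baseline; background control readout.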

Test [7] can be described thus: ATG_M_32_TRANS: Attagene TRANS-FACTORIAL HepG2 Assay for M32 Transcription Factor (Internal Marker) (AID 2282984; active = hit-call score of the fitted dose curve at least 0.9, where 1 is the maximum). To be noted: HepG2 Attagene TRANS M32 internal marker reporter. In short, it runs like this:
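Capillary electrophoresis of 6-FAM-labelled reporter fragments gives the signal; data fitted for gain over DMSO negative control. Source: HepG2 cells bearing transient multiple reporter transcription units, 24 h exposure.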

For test [8], the target named is Transcriptional activator Myb (Homo sapiens) (UniProt P10242). As to the kind of experiment: ATG_Myb_CIS: Attagene CIS-FACTORIAL HepG2 Assay for human Myeloblastosis (Myb) Proto-Oncogene Transcription Factor (AID 2282986). The following applies: HepG2 Attagene CIS-FACTORIAL Myb reporter transcription; actives raise or lower the signal. In a few lines: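 HepG2, transient MRTU transfection (cis-element promoters, endogenous TF activity), 24 h compound exposure. Readout: reporter mRNA via RT-PCR, 6-FAM labeling, HpaI digest, capillary electrophoresis. Gain/loss fit vs DMSO.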

In test [9] the target is Nuclear respiratory factor 1 (Homo sapiens) (UniProt Q16656). As to the kind of experiment: ATG_NRF1_CIS: Attagene CIS-FACTORIAL HepG2 Assay for human Nuclear Respiratory Factor 1 (NRF1) Orphan Gene (AID 2282987). To be noted: HepG2 NRF1 cis-element reporter, Attagene multiplex; actives raise or lower the signal. In a few lines:
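Endogenous NRF1-driven reporter transcription measured in transiently transfected human HepG2 liver cells. Readout: reporter mRNA by RT-PCR and capillary electrophoresis with fluorescence detection, 24 h post-dosing. Gain or loss of signal fitted relative to DMSO baseline.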

Test [10] can be described thus: ATG_NFI_CIS: Attagene CIS-FACTORIAL HepG2 Assay for human Nuclear Factor I (NFI) (AID 2282989). To be noted: HepG2 cis-regulatory reporter, NFI response element transcription; actives raise or lower the signal. In short, it runs like this:
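After transient transfection of HepG2 with cis-promoter reporter constructs and 24 h dosing, RNA is reverse-transcribed, amplified, 6-FAM end-labelled and HpaI-digested before capillary analysis. Bidirectional curve fitting against DMSO.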

Test [11] is described as follows: ATG_VDRE_CIS: Attagene CIS-FACTORIAL HepG2 Assay for human Vitamin D Receptor Element (VDRE) (AID 2282968). The following applies: HepG2 VDRE cis-reporter transcription, actives raise or lower the signal. In a few lines: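 Cell-based multiplexed reporter format in human liver HepG2 cells, 24 h post-dose. Fluorescence from capillary electrophoresis of reporter cDNA gives the signal, with DMSO as negative control and baseline.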

The target in test [12] is Estrogen-related receptor gamma (Homo sapiens) (UniProt P62508). As to the kind of experiment: ATG_ERRg_TRANS: Attagene TRANS-FACTORIAL HepG2 Assay for human Estrogen-Related Receptor gamma (ERRg) (AID 2282977; active = hit-call score of the fitted dose curve at least 0.9, where 1 is the maximum;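 note: hits increase reporter signal over DMSO so potencies reflect activators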). The following applies: HepG2 Attagene TRANS reporter, ERRg transactivation. In short, it runs like this: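 Transient HepG2 transfectants, 24 h compound exposure, GAL4-UAS reporter mRNA by RT-PCR/6-FAM labelling/capillary electrophoresis; positive direction vs DMSO.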

Test [13] addresses Glucocorticoid receptor (Homo sapiens) (UniProt P04150). The test can be described thus: ATG_GR_TRANS: Attagene TRANS-FACTORIAL HepG2 Assay for human Glucocorticoid Receptor (GR) (AID 2282978; active = hit-call score of the fitted dose curve at least 0.9, where 1 is the maximum;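 note: activators score as hits since higher reporter transcript over DMSO is fitted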). The following applies: HepG2 Attagene TRANS GR reporter, mRNA transcription. In short, it runs like this: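 Transient MRTU transfection of HepG2 (GAL4-UAS reporters, exogenous NR-GAL4 chimeras), 24 h dosing. Readout: reporter transcript via RT-PCR + capillary electrophoresis fluorescence. Positive direction vs DMSO baseline.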

Test [14] has as its target Bile acid receptor (Homo sapiens) (UniProt Q96RI1). The test can be described thus: ATG_FXR_TRANS: Attagene TRANS-FACTORIAL HepG2 Assay for Farnesoid X Receptor (FXR) (AID 2282979; active = hit-call score of the fitted dose curve at least 0.9, where 1 is the maximum;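 note: hits raise reporter mRNA above DMSO so AC50 marks FXR activation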). The following applies: HepG2 Attagene TRANS FXR-GAL4 reporter transcription. In short, it runs like this: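 HepG2 cells transiently transfected with reporter constructs in which a chimeric FXR-GAL4 protein drives a GAL4-UAS reporter; 24 h compound exposure. Reporter mRNA measured by RT-PCR, FAM labelling, HpaI digestion and capillary electrophoresis; gain-of-signal versus DMSO.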

Test [15] has as its target Oxysterols receptor LXR-beta (Homo sapiens) (UniProt P55055). As to the kind of experiment: ATG_LXRb_TRANS: Attagene TRANS-FACTORIAL HepG2 Assay for human Liver X Receptor beta (LXRb) (AID 2282981; active = hit-call score of the fitted dose curve at least 0.9, where 1 is the maximum). The following applies: HepG2 Attagene TRANS GAL4-LXRb reporter, mRNA. In a few lines: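 Gain-of-signal mRNA reporter endpoint, DMSO as negative control. Transiently transfected HepG2 cells carrying the NR-Gal4 chimera and GAL4-UAS reporter units were treated 24 h; transcripts quantified by RT-PCR and capillary electrophoresis fluorescence.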

Test [16] concerns the target Nuclear receptor subfamily 4 group A member 2 (Homo sapiens) (UniProt P43354). The test can be described thus: ATG_NURR1_TRANS: Attagene TRANS-FACTORIAL HepG2 Assay for human Nuclear Receptor Related Protein 1 (NURR1) (AID 2282985; active = hit-call score of the fitted dose curve at least 0.9, where 1 is the maximum). To be noted: HepG2 Attagene TRANS reporter, mRNA readout. In short, it runs like this: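 HepG2 / transient MRTU transfection / 24 h compound exposure / RT-PCR + CE fluorescence of reporter mRNA / gain-of-signal vs DMSO.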

The nature of test [17]: ATG_GAL4_TRANS: Attagene TRANS-FACTORIAL HepG2 Assay for GAL4 (Internal Marker) (AID 2282976; active = hit-call score of the fitted dose curve at least 0.9, where 1 is the maximum). The following applies: HepG2 Attagene TRANS GAL4 internal marker reporter. In a few lines:
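HepG2 cells transiently transfected with multiplexed GAL4-UAS reporter constructs were dosed for 24 h. Reporter mRNA was measured by RT-PCR, 6-FAM primer extension, HpaI digestion and capillary electrophoresis, and gain of signal was fitted relative to DMSO.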

Test [18] can be described thus: ATG_M_19_TRANS: Attagene TRANS-FACTORIAL HepG2 Assay for M19 Transcription Factor (Internal Marker) (AID 2282974; active = hit-call score of the fitted dose curve at least 0.9, where 1 is the maximum). The following applies: HepG2 Attagene TRANS-FACTORIAL M19 internal marker reporter. In short, it runs like this: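 24 h chemical exposure of transiently transfected HepG2 (MRTU library). RNA → oligo(dT) RT → PCR → 6-FAM labelling → HpaI cut → CE fluorescence. Positive-direction fit vs DMSO baseline; background internal-marker readout.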

The structures appear in SMILES notation. Inconclusive results are not listed. Calls of active or inactive are those of the source. Rule for the calls, unless noted: active = hit-call score of the fitted dose curve at least 0.9, where 1 is the maximum; inactive = score below 0.9.

Sequence of X-box-binding protein 1 (Homo sapiens) (P17861 whole entry, looked up, the tested form may be a part): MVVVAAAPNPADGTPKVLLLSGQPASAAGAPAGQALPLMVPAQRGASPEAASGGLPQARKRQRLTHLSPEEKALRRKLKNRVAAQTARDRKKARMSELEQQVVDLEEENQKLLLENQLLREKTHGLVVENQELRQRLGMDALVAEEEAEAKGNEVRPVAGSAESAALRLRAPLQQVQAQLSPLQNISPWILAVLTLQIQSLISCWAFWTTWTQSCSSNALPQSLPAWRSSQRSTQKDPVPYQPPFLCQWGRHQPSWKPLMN
Sequence of Estrogen-related receptor gamma (Homo sapiens) (P62508 whole entry, looked up, the tested form may be a part): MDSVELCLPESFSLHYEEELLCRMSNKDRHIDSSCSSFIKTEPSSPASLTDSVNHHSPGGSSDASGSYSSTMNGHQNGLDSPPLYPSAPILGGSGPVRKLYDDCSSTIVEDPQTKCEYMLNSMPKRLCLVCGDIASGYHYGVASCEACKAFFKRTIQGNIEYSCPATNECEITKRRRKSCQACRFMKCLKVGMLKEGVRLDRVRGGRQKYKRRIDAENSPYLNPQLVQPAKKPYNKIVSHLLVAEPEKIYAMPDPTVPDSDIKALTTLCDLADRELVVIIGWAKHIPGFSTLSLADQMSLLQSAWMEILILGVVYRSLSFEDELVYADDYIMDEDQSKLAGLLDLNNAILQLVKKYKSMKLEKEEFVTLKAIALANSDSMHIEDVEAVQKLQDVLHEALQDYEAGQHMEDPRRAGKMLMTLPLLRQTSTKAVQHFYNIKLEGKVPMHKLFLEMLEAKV
Sequence of Nuclear receptor subfamily 1 group I member 3 (Homo sapiens) (Q14994 whole entry, looked up, the tested form may be a part): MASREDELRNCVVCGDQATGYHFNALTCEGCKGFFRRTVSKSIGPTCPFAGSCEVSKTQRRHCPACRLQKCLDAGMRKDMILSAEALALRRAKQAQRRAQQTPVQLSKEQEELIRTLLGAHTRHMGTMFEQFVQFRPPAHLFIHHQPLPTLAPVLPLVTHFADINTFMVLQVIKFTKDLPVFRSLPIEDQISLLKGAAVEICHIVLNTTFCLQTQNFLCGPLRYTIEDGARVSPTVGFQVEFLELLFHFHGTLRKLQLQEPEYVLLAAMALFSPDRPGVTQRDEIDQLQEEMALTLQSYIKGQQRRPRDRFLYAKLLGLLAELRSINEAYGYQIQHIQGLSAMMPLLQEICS
Sequence of Nuclear respiratory factor 1 (Homo sapiens) (Q16656 whole entry, looked up): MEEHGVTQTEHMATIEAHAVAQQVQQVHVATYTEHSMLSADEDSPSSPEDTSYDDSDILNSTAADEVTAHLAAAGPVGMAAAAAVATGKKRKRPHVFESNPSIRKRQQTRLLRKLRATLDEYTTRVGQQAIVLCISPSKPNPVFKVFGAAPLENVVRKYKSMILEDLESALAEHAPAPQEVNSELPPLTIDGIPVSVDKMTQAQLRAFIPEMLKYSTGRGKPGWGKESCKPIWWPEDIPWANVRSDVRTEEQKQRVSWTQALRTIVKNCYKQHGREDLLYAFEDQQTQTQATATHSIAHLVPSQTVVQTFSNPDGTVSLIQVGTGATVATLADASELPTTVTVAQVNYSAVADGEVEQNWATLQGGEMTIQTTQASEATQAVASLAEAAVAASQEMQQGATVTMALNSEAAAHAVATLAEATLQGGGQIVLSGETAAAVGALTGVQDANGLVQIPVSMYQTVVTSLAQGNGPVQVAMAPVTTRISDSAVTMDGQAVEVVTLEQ
Sequence of Oxysterols receptor LXR-alpha (Homo sapiens) (Q13133 whole entry, looked up, the tested form may be a part): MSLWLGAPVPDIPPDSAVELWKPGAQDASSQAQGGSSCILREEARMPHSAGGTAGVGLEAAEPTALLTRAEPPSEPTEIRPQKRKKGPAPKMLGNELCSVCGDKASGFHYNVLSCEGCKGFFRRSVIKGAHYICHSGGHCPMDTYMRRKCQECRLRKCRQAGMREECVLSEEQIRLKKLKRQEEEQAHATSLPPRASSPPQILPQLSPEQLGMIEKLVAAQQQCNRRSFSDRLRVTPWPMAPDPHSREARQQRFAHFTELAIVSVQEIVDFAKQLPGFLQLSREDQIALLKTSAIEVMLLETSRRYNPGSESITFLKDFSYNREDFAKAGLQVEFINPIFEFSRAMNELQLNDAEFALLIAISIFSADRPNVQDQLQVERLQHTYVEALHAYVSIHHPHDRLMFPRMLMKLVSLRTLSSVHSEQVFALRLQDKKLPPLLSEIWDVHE
Sequence of Transcriptional activator Myb (Homo sapiens) (P10242 whole entry, looked up): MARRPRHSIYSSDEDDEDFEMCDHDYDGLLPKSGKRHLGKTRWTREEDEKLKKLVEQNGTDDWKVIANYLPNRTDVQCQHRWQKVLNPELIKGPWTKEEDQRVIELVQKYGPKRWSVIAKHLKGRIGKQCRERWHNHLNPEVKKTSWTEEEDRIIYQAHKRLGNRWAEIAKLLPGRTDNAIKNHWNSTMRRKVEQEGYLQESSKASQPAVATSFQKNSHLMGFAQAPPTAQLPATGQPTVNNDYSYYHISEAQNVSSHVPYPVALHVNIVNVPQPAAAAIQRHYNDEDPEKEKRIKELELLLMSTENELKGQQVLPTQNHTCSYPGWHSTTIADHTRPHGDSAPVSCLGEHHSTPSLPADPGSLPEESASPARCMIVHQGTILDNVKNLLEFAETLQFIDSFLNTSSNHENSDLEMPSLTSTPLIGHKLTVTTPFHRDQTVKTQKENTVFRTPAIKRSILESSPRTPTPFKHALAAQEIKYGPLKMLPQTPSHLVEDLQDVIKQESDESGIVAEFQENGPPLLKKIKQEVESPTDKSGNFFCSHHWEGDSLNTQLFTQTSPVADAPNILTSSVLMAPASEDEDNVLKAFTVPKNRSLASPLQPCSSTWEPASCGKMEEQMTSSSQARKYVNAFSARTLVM
Sequence of Glucocorticoid receptor (Homo sapiens) (P04150 whole entry, looked up, the tested form may be a part): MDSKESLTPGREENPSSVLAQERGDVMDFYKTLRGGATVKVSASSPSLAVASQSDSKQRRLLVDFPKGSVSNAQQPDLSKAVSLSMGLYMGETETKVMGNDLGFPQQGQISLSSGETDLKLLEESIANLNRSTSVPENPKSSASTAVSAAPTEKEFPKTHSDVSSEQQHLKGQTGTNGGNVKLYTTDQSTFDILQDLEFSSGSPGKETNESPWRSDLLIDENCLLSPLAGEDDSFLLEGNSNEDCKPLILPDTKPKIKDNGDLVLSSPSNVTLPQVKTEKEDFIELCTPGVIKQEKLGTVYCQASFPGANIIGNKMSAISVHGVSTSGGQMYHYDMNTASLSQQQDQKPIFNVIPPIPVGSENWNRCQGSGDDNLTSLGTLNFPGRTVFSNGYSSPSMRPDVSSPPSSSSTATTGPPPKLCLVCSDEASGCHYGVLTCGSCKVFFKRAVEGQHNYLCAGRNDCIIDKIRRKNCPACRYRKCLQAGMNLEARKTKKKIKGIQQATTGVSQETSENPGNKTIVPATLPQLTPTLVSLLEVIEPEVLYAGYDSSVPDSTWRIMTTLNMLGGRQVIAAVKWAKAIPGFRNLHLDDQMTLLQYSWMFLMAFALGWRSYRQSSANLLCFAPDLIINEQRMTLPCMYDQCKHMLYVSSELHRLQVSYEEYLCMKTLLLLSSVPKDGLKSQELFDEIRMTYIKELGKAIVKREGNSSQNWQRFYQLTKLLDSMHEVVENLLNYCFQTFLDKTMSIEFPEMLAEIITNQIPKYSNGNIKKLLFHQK
Sequence of Bile acid receptor (Homo sapiens) (Q96RI1 whole entry, looked up, the tested form may be a part): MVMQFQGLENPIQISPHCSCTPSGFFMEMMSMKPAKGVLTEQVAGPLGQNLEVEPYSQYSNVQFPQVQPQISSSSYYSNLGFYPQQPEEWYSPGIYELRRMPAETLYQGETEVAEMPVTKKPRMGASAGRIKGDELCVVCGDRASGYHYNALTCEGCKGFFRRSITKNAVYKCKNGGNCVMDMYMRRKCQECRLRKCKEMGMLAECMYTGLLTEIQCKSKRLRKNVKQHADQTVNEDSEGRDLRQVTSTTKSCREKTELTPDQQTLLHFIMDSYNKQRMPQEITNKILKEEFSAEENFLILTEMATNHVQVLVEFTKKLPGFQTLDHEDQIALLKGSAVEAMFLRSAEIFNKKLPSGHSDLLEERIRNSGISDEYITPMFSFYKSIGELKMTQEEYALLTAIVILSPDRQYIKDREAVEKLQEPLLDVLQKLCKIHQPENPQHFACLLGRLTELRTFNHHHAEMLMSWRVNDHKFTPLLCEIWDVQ
Sequence of Nuclear receptor subfamily 4 group A member 2 (Homo sapiens) (P43354 whole entry, looked up): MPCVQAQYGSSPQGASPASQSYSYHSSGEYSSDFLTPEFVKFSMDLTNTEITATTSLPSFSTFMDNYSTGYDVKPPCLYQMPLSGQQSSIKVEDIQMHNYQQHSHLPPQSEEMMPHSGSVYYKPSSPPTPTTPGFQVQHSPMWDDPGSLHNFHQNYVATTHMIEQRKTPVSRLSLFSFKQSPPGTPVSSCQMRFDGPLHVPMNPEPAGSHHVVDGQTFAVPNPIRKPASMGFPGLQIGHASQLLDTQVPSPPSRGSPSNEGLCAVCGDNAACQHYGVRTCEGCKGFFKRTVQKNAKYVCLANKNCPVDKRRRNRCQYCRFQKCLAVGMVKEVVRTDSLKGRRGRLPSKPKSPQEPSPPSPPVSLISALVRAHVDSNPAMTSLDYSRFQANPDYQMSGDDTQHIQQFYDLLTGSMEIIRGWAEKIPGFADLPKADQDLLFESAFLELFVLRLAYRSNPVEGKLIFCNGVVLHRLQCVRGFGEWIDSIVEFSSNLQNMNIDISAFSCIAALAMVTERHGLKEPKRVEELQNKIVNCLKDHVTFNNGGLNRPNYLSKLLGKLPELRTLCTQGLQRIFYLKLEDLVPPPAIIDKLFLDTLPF
Sequence of Oxysterols receptor LXR-beta (Homo sapiens) (P55055 whole entry, looked up, the tested form may be a part): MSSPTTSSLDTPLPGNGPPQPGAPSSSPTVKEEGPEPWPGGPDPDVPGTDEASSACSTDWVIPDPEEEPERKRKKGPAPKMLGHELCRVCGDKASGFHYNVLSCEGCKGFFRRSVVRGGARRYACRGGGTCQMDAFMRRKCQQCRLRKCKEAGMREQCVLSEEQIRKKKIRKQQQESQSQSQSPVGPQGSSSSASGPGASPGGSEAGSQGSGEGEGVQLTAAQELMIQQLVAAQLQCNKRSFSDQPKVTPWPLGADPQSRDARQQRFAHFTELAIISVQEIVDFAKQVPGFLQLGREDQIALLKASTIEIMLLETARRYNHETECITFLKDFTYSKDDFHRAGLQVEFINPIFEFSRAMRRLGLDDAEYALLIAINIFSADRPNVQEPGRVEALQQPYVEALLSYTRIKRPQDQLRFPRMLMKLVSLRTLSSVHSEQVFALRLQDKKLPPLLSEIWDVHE

On to `CCN(C(=O)c1cc(C)cc(OC[C@H](C)Nc2ccncc2)c1)C(C)C`, for which the molecule was classed as inactive in test [1], in [2], in test [3], in test [4], in test [6] and in test [7]. The outcome in test [8], in [9] and in test [10] was inactive. In addition, the AC50 (in general, the concentration at which the activity in the assay is half-maximal) in test [5] was 0.486 µM (active).

As to `Cc1[nH]cnc1C[C@H]1CCc2c(C)c3ccccc3n2C1=O`, the AC50 in test [1] was 40.8 µM (active); in test [11], 29.7 µM (active); in test [4], 20.4 µM (active); in test [9] it was 13.1 µM (active). In addition, the molecule was classed as inactive in test [2], in [12], in test [13], in [14], in test [5] and in test [15]. For the same molecule, the call in test [6], in [7], in test [16], in test [8] and in test [10] was inactive.

As to `Oc1ccc2c(c1)-c1ccccc1C2`, the molecule was classed as inactive in [1], in test [2], in [17], in [13], in [14] and in test [6]. The outcome in test [7] and in test [9] was inactive. Also, the half-maximal activity concentration (AC50) is 28.8 µM (active) in test [11], 57.7 µM (active) in test [4] and 37.9 µM (active) in test [10].

For `Cn1c(=O)c2c(ncn2C)n(C)c1=O`, the call in [1], in test [2], in [3], in test [4], in [18] and in [12] was inactive. Also, the molecule was classed as inactive in test [7], in test [9] and in [10].

Regarding `O=C(NS(=O)(=O)/C=C/c1ccccc1)c1ccc(F)cc1Cl`, the molecule was classed as inactive in test [1], in test [2], in [3], in test [4], in [18] and in test [12]. Also, the result in test [5], in test [7], in test [8], in [9] and in test [10] was inactive.
